# High-throughput results from PubChem BioAssay.
# In the library only some 3.5% were active in any assay of this set; here they are far more common.
# Giardia FBPA inh – qHTS Assay for Inhibitors of Fructose-1,6-bisphosphate Aldolase from Giardia Lamblia | Potency, µM (highest dose often 59.6 µM), inactives show at the top dose activity, negative = inhibition, most hits filed as inhibitors | AID 2451, 2010 | 290,000 tested, 0.71% active | purified Giardia FBPA; also: % is scaled to controls: 0 for no effect and ±100 for the full control effect; nearly all actives have a fitted effect of over 55% in size
# Target sequence (A8B2U2 whole entry, looked up): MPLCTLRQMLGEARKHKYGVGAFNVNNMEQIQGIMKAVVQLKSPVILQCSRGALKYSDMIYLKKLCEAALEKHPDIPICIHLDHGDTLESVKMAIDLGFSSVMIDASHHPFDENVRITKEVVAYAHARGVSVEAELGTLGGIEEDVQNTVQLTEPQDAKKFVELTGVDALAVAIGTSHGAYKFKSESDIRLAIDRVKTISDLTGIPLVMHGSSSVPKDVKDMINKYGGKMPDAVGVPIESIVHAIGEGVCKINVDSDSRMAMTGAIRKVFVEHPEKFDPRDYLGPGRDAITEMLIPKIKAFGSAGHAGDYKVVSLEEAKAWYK
#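 Giardia FBPA (40 nM reagent) was preincubated 10 min at RT with compound (up to 57.5 uM final), then substrate plus GAPDH/TPI/NAD/arsenate coupling system with diaphorase/resazurin was added; resorufin fluorescence (525/598 nm) was read after 20 min.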
# LmPK inhibitor – qHTS Assay for Inhibitors of Leishmania Mexicana Pyruvate Kinase (LmPK) | Potency, µM (series often up to 57.5 µM), for inactives: at the highest dose activity change, negative = inhibition, usual class: inhibitors | 290,000 tested, 0.37% active | Q27686 | AID 1721, 2009 | purified LmPK, Kinase-Glo ATP luminescence, 1 h; also: % is scaled to controls: 0 for no effect and ±100 for the full control effect
# Target sequence (Q27686 whole entry, looked up): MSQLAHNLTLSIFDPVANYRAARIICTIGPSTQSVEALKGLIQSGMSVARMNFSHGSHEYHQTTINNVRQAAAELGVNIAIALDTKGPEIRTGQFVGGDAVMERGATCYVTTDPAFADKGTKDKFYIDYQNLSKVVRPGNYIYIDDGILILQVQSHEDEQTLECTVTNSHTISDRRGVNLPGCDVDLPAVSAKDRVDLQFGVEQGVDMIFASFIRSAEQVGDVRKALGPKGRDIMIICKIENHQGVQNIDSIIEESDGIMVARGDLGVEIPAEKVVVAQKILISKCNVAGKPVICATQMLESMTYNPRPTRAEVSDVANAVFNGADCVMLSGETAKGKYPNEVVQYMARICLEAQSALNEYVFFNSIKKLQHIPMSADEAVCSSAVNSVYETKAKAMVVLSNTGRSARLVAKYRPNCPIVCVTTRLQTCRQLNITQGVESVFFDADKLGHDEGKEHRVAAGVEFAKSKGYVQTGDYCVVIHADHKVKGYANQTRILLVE
#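 Screened at intermediate enzyme activity to detect both inhibitors and activators: LmPK at 0.1 nM, with a 0.5 nM enzyme column as activation reference. PEP 0.5 mM, ADP 0.1 mM; ATP detected by luminescence after 1 h.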
# Tb PYK inh – qHTS of Trypanosoma Brucei Inhibitors. TbPYK enzyme, Kinase-Glo Plus ATP luminescence, 45 min. Potency, µM (titrated, usually from 76.8 µM), for the others: top-dose activity, negative = inhibition, actives largely listed as inhibitors. 410,000 tested, 0.12% active. AID 624173, 2012; also: % is scaled to controls: 0 for no effect and ±100 for the full control effect; nearly all actives have a fitted effect of over 50% in size
#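 T. brucei PYK with substrate was exposed to pin-transferred compounds across a concentration series, then started with 130 uM ADP (final). After 45 min at room temperature, Kinase-Glo Plus luminescence was read, normalized and curve-fitted.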
# Sm TGR inh – qHTS Assay for the Inhibitors of Schistosoma Mansoni Peroxiredoxins; Schistosoma mansoni thioredoxin glutathione reductase (TGR), Q962Y6; purified TGR, DTNB reduction, TNB absorbance 405 nm; Potency, µM (series often up to 114 µM), inactives show at the highest dose activity change, negative = inhibition, usual class: inhibitors; 360,000 tested, 3% active; AID 485364, 2010; also: % is scaled to controls: 0 for no effect and ±100 for the full control effect; nearly all actives have a fitted effect of over 60% in size
#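 TGR 20 nM + NADPH 100 uM (dispensed conc.), cpd preinc 15 min RT; start with NADPH (500 uM addition) then DTNB (15 mM addition). Kinetic TNB absorbance, 405 nm filter. Four-parameter Hill fit across titration.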
# RE007 growth inh – qHTS Assay for Inhibitors of the HIV-1 protein Vpr | S. pombe RE007 Vpr strain, BacTiter-Glo ATP luminescence, 24 h | Potency, µM (titrated, usually from 92.2 µM), for the others: at the highest dose activity change, negative = less growth, usual class: inhibitors | 360,000 tested, 0.21% active; active = well fitted falling curve with a large enough effect; inconclusive = small, poorly fitted or top-dose-only effect; inactive = no such curve, though single readings can be large or run the other way; also: % is scaled to controls: 0 for no effect and ±100 for the full control effect; nearly all actives have a fitted effect of over 50% in size
#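 Fission yeast RE007 carrying one integrated HIV-1 vpr copy, seeded at OD 0.01 in PMG+AL medium with 23 nL pinned compound. Grown 24 h at 30 degrees; viability read by BacTiter-Glo luminescence after 5 min.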
# NS1 inh – qHTS Assay for Inhibitors of Influenza NS1 Protein Function; Potency, µM (highest dose often 46.1 µM), for inactives: top-dose activity, positive = more growth; 270,000 tested, 0.4% active; calls by dose curve; also: actives are rising curves; nearly all actives have a fitted effect of over 50% in size
#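 Growth recovery, yeast-based: influenza A NS1 expressed in S. cerevisiae causes slow growth, and suppressors are detected by OD600. The parent strain without NS1 is used as positive control.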
# * marks the source's active call; other numbers are inactive results; ? = inconclusive; nt = no result given; [ ] = remark or other dose. Unless noted, calls follow the shape of the dose curve; as a rule, active = well fitted curve in the direction sought with a large enough effect; inconclusive = small, poorly fitted or top-dose-only effect, or another doubt; inactive = no such curve, though single readings can be large; an effect the other way counts as inactive or inconclusive. Potency is read from the fitted curve at half-maximal effect.
SMILES,Giardia FBPA inh,LmPK inhibitor,Tb PYK inh,Sm TGR inh,RE007 growth inh,NS1 inh
O=C(CCSc1nc(-c2ccco2)cc(C(F)(F)F)n1)NCC1CCCO1 (stereo not given),2.1%,-2.3%,-11.3%,9.5%,17.4%,-1.3%
CCOC(=O)/C(=C/C=C1\Sc2ccccc2N1CC)C(C)=O,-13.2%,2.9%,-3.9%,-24.1%,-7.6%,-0.9%
O=C(NCc1cccs1)c1nn(-c2ccccc2F)nc1CO,nt,nt,-0.7%,-2.1%,nt,nt
Cc1ccc(S(=O)(=O)SCCCSS(=O)(=O)c2ccc(C)cc2)cc1,nt,nt,3.98µM*,nt,?,nt
CCc1ccc(-n2nc3cc(C)c(NC(=O)c4cc(Cl)ccc4OC)cc3n2)cc1,nt,nt,0.0%,6.9%,nt,nt
COC(=O)c1cc2sc(Cl)cc2n1CC(=O)Nc1cc(C)cc(C)c1,nt,nt,-1.5%,-2.5%,nt,nt
COc1ccc(-n2c(=S)[nH]c3c(oc4ccccc43)c2=O)cc1,8.2%,-2.3%,-25.2%,-7.1%,nt,?
Oc1ccc2c(c1)OCC1(O)Cc3cc(O)c(O)cc3C21 (stereo not given),17.7µM*,nt,11.2µM*,nt,1.5%,nt
Cc1ccc(N2CCN(C(=O)c3cccs3)CC2)cc1C,14.1%,34.3%,1.8%,35.5µM*,-19.7%,-22.0%
Cc1nc2ccn(Cc3ccccc3)c(=O)c2cc1C(=O)N1CCN(c2ccccc2F)CC1,nt,nt,1.2%,-6.6%,nt,nt
Cc1ccc(C(=O)CCNc2ccc(Br)cc2)o1,2.3%,-2.8%,1.3%,?,-28.7%,-6.6%
CC(=O)Oc1ccc2c(c1OC(C)=O)OCC1(O)Cc3c(cc(OC(C)=O)c(OC(C)=O)c3OC(C)=O)C21 (stereo not given),-2.2%,nt,nt,nt,nt,nt
Cc1cc2nc(-c3cccnc3SCC(=O)NCc3ccco3)[nH]c2cc1C,?,?,-1.8%,17.8µM*,-24.8%,-11.8%
CC(=O)c1ccc(S(=O)(=O)NCc2ccc(C(=O)NCC(c3ccccc3)N(C)C)cc2)cc1 (stereo not given),8.4%,-0.4%,-3.9%,14.1µM*,-20.2%,6.7%
Cc1ccc(NC(=S)Nc2cccnc2)c(S(=O)(=O)N2CCCCC2)c1,-8.6%,1.5%,-8.3%,14.1µM*,3.8%,nt
COc1ccc(Cl)cc1NS(=O)(=O)c1cccc(C(=O)NCC(c2ccco2)N(C)C)c1 (stereo not given),nt,-4.8%,-3.3%,12.6µM*,-5.9%,-0.8%
Nc1ccc(N2CCN(C(=O)c3cccs3)CC2)cc1,-15.2%,-4.4%,-26.3%,-10.0%,-5.7%,20.6%
CCc1ccccc1NC(=S)NNC(=O)c1ccccc1Cl,3.6%,-5.8%,-2.4%,-5.6%,3.9%,0.7%
N/C(=N\OC(=O)c1ccc(Cl)cc1Cl)c1ccc(Cl)cc1,1.3%,-13.0%,3.1%,-2.3%,?,-193.1%
CCOC(=O)c1sc2nc(CC(=O)OC)nc(NCCN3CCOCC3)c2c1C,4.9%,0.5%,-2.4%,25.1µM*,0.5%,-2.0%
NC1=NC(=O)C(CC(=O)c2ccc(Cl)cc2)S1 (stereo not given),5.2%,0.4%,-10.0%,20µM*,-7.0%,3.2%
Cc1ccc(N2CC(C)Cn3c2nc2c3c(=O)n(Cc3cccc(Cl)c3)c(=O)n2C)cc1 (stereo not given),nt,nt,0.3%,-3.7%,nt,nt
COc1ccc(/C=C(/C(=O)c2cccs2)N2C=CC=CC2=C(C#N)C#N)cc1,-4.3%,-4.7%,-22.0%,0.282µM*,0.5%,4.4%
O=C(CSc1ccc(-c2ccco2)nn1)NCc1ccccc1,0.8%,-2.0%,4.4%,35.5µM*,-12.2%,9.6%
O=C(/C=C/c1ccc(Br)o1)Nc1nnc(C2CC2)s1,-3.3%,-0.3%,nt,11.2µM*,nt,10.7%
SMILES,Giardia FBPA inh,LmPK inhibitor,Tb PYK inh,Sm TGR inh,RE007 growth inh,NS1 inh
CCOc1ccc(N2C(=O)CC(N3CCC(NC(=O)Nc4ccccc4)CC3)C2=O)cc1 (stereo not given),-11.9%,4.2%,-10.9%,-9.7%,22.4µM*,-51.9%
Cc1nnc(SCc2nc3ccccc3c(=O)n2-c2ccccc2Cl)n1N,-23.9%,-1.3%,-1.0%,56.2µM*,-4.7%,-0.3%
O=C(Cc1ccccc1)NC(Oc1ccccc1Cl)C(Cl)(Cl)Cl (stereo not given),0.4%,-3.3%,-5.0%,31.6µM*,-12.1%,-15.6%
Cc1ccc2c(=O)cc(C(=O)NCc3ccccc3)oc2c1,nt,nt,-3.8%,0.6%,nt,nt
c1ccc(-c2ccc(N3CCCC4(CCNCC4)C3)cc2)cc1,0.1%,nt,-3.2%,nt,nt,nt
CC(C)N1CC2=C(OC(N)=C(C#N)C2c2cccnc2)/C(=C/c2cccnc2)C1 (stereo not given),?,-1.4%,-2.2%,-19.8%,-6.3%,-2.3%
CCOC(=O)/C=C/C(=O)Nc1ccc(S(=O)(=O)N(C)c2ccccc2)cc1,-6.6%,1.6%,3.8%,39.8µM*,3.2%,nt
Cc1nn2c3c(cnc2c1-c1ccccc1)C(=O)CC(c1ccccc1)C3 (stereo not given),4.6%,4.5%,3.8%,12.2%,-3.2%,2.6%
COc1ccc(-n2c(=S)[nH]c(=O)c3cccnc32)cc1,-18.5%,1.8%,-14.3%,17.8µM*,6.0%,3.2%
C#CCNc1ccncc1S(=O)(=O)NC(=O)NC(C)C,-4.2%,-5.8%,-7.3%,22.4µM*,24.4%,11.7%
O=C(CSc1nc(=O)n(Cc2ccco2)c2c1CCC2)NCc1ccccc1Cl,nt,nt,2.1%,-27.7%,nt,nt
O=C1CC(Sc2ncccn2)C(=O)N1c1ccccc1C(F)(F)F (stereo not given),1.3%,-0.6%,0.0%,39.8µM*,-6.5%,-23.7%
CCOC(=O)c1[nH]c(C)c(CCC(=O)NCc2ccc(OC)cc2)c1C,nt,nt,0.5%,3.3%,nt,nt
C=CCOC(=O)/C=C/C(=O)NC(N)=O,-0.2%,8.8%,-17.7%,1.26µM*,nt,9.1%
Cn1ccc2cc(S(=O)(=O)N3CCCC(C(=O)NCc4ccccc4)C3)ccc21 (stereo not given),nt,nt,3.1%,-1.7%,nt,nt
O=C(/C=C/c1cccnc1)c1ccccc1O,1.0%,-13.1%,-3.0%,20µM*,nt,-82.8%
CCCCCCCC1Cc2ccccc2C(C(C(=O)OC)C(=O)OC)N1C(=O)OC (stereo not given),0.7%,-1.6%[11.5 µM],nt,nt,nt,nt
CCC1(CC)NC(=O)N(CC(=O)Nc2sc3c(c2C(N)=O)CCC3)C1=O,-5.1%,3.8%,-1.1%,44.7µM*,-15.8%,9.8%
COc1ccc(-n2c(=O)c3ccc(C(=O)NCc4ccc(C)cc4)cc3n(Cc3ccc(Cl)cc3)c2=O)cc1,nt,nt,-1.6%,-11.9%,nt,nt
